Laboratory results taken from PubChem BioAssay (NCI).
About 79,000 compounds went through this panel and 15% of them were active in at least one assay; those are over-represented in the sample as a whole. Activity calls are given as the source filed them. No stated cut-off is given here; in the data, active means growth inhibition above about 70%; inactive means the rest.

Tests used:
[1] = NCI Yeast Anticancer Drug Screen. Data for the rad52 strain (AID 147);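 further: 0% = growth of vehicle-treated control cultures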; settings: S. cerevisiae rad52 mutant growth inhibition, hits give high values
How it was run: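 Inhibition of yeast growth, referenced to vehicle controls, was the measured output for a strain with defective DNA damage repair.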

[2] = NCI Yeast Anticancer Drug Screen. Data for the wt1 strain (AID 149);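 further: 0% = growth of vehicle-treated wt1 cultures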; settings: S. cerevisiae wt1 strain (SPY 50644) growth inhibition, hits give high values
How it was run: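 Yeast wt1 strain exposed to compounds; growth inhibition measured relative to vehicle-treated controls.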

[3] = NCI Yeast Anticancer Drug Screen. Data for the rad50EPP+ strain (AID 151);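 further: 0% = growth of vehicle-treated control cultures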; settings: S. cerevisiae rad50 mutant strain, hits give high values
How it was run: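 Genetically defined yeast (rad50EPP+, DNA damage repair alteration) is grown with compound, and inhibition of growth is expressed relative to vehicle-treated controls.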

[4] = NCI Yeast Anticancer Drug Screen. Data for the mgt1 strain (AID 153); settings: S. cerevisiae mgt1 mutant growth inhibition, hits give high values
How it was run: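 In the mgt1 strain, test compounds were added and growth inhibition was determined relative to vehicle-treated controls.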

[5] = NCI Yeast Anticancer Drug Screen. Data for the rad50 strain (AID 155);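 further: 0% = growth of vehicle-only cultures of the same strain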; settings: S. cerevisiae rad50 strain growth inhibition, hits give high values
How it was run: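 Yeast carrying a defined DNA repair defect were exposed to test compounds, and growth was compared with vehicle-treated controls to give percent inhibition.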

[6] = NCI Yeast Anticancer Drug Screen. Data for the mec2-1 strain (AID 157); settings: S. cerevisiae mec2-1 strain, hits give high values
How it was run: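 Each compound was tested on mec2-1 yeast, a strain altered in DNA damage repair or cell cycle control. Growth inhibition is reported relative to vehicle.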

[7] = NCI Yeast Anticancer Drug Screen. Data for the rad14 strain (AID 159);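 further: 0% = growth of vehicle-treated control cultures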; settings: S. cerevisiae rad14 strain growth inhibition, hits give high values
How it was run: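 Yeast cells carrying a defined DNA-repair defect were exposed to compounds, and growth inhibition was calculated relative to vehicle-treated control cultures.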

[8] = NCI Yeast Anticancer Drug Screen. Data for the sgs1 mgt1 strain (AID 161);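 further: 0% = growth of cultures given vehicle only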; settings: S. cerevisiae sgs1 mgt1 strain, hits give high values
How it was run: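 Test agents were incubated with a DNA-repair-mutant yeast strain. Growth was then read and compared against vehicle-treated controls.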

[9] = NCI Yeast Anticancer Drug Screen. Data for the CLN2oe strain (AID 163);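 further: 0% = growth of vehicle-only control cultures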; settings: S. cerevisiae CLN2oe strain, hits give high values
How it was run: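 First, the altered yeast strain was treated with each compound; second, its growth was measured; finally, inhibition was derived by comparison with vehicle controls.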

[10] = NCI Yeast Anticancer Drug Screen. Data for the cln2 rad14 strain (AID 165);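 further: 0% = growth equal to vehicle treated cultures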; settings: S. cerevisiae cln2 rad14 strain, hits give high values
How it was run: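 Test compounds were added to cln2 rad14 yeast cultures; inhibition of growth was then determined by comparison with vehicle treatment.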

[11] = NCI Yeast Anticancer Drug Screen. Data for the bub3 strain (AID 167); settings: S. cerevisiae bub3 mutant strain, hits give high values
How it was run: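 Compounds were applied to a genetically altered yeast strain carrying a cell-cycle control defect. Growth inhibition was scored against vehicle-treated controls.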

[12] = NCI Yeast Anticancer Drug Screen. Data for the wt2 strain (AID 169);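 further: 0% = growth of vehicle-treated yeast cultures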; settings: S. cerevisiae wt2 strain growth inhibition, hits give high values
How it was run: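 The panel's yeast strains carry defined changes in DNA repair or cell cycle genes. Each strain is grown with compound, and growth loss is scored relative to vehicle.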

[13] = NCI Yeast Anticancer Drug Screen. Data for the sgs1 strain (AID 173);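 further: 0% = growth of vehicle-only control cultures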; settings: S. cerevisiae sgs1 mutant, hits give high values
How it was run: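 Vehicle-treated cultures served as reference for growth inhibition of a yeast strain altered in DNA damage repair or cell cycle control after compound exposure.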

[14] = NCI Yeast Anticancer Drug Screen. Data for the mlh1 rad18 strain (AID 175); settings: S. cerevisiae mlh1 rad18 strain growth inhibition, hits give high values
How it was run: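 Inhibition values reflect reduced growth of mutant yeast versus vehicle-treated controls following compound exposure; the mutations affect DNA damage repair.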

[15] = NCI Yeast Anticancer Drug Screen. Data for the rad18 strain (AID 177); settings: S. cerevisiae rad18 mutant growth inhibition, hits give high values
How it was run: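 Steps: expose repair-mutant yeast to compound; measure growth; express as inhibition relative to vehicle control.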

[16] = at 5.0 µM (retest, dose inferred, filed as 0.5)
[17] = at 50.0 µM (retest, dose inferred, filed as 5.0)

Measured: growth inhibition

O=C1C=C(NCCc2cc(Br)c(O)c(Br)c2)C(=O)c2ncccc21
active: [1]; at 33.0 µM 89% | [1]; at 100.0 µM 94% | [2]; at 100.0 µM 95% | [3]; at 33.0 µM 82% | [3]; at 100.0 µM 90% | [4]; at 100.0 µM 94% | [5]; at 33.0 µM 88% | [5]; [17] 89% | [5]; at 50.0 µM 92.1% | [5]; at 100.0 µM 94% | [6]; [17] 92% | [6]; at 50.0 µM 73.8% | [6]; at 100.0 µM 93% | [7]; at 33.0 µM 82% | [7]; at 100.0 µM 93% | [8]; [17] 83% | [8]; at 50.0 µM 89.5% | [9]; at 100.0 µM 90% | [10]; [17] 90% | [11]; [17] 96% | [11]; at 50.0 µM 95.5% | [11]; at 100.0 µM 94% | [12]; at 100.0 µM 91% | [13]; at 33.0 µM 82% | [13]; at 100.0 µM 96% | [14]; [17] 95% | [14]; at 50.0 µM 91% | [15]; at 11.0 µM 75% | [15]; at 33.0 µM 91% | [15]; at 100.0 µM 95%
inactive: [1]; at 1.2 µM 40% | [1]; at 3.7 µM 50% | [1]; at 11.0 µM 54% | [2]; at 1.2 µM 17% | [2]; at 3.7 µM 19% | [2]; at 11.0 µM 27% | [2]; at 33.0 µM 53% | [3]; at 1.2 µM 23% | [3]; at 3.7 µM 38% | [3]; at 11.0 µM 49% | [4]; at 1.2 µM 13% | [4]; at 3.7 µM 15% | [4]; at 11.0 µM 25% | [4]; at 33.0 µM 69% | [5]; at 1.2 µM 18% | [5]; at 3.7 µM 24% | [5]; [16] 1% | [5]; at 11.0 µM 44% | [6]; at 1.2 µM 6% | [6]; at 3.7 µM 21% | [6]; [16] -5% | [6]; at 11.0 µM 28% | [6]; at 33.0 µM 69% | [7]; at 1.2 µM 24% | [7]; at 3.7 µM 21% | [7]; at 11.0 µM 23% | [8]; [16] 4% | [9]; at 1.2 µM -5% | [9]; at 3.7 µM 39% | [9]; at 11.0 µM 41% | [9]; at 33.0 µM 55% | [10]; [16] 21% | [10]; at 50.0 µM 46.2% | [11]; at 1.2 µM -2% | [11]; at 3.7 µM -6% | [11]; [16] 12% | [11]; at 11.0 µM 5% | [11]; at 33.0 µM 68% | [12]; at 1.2 µM 13% | [12]; at 3.7 µM 15% | [12]; at 11.0 µM 26% | [12]; at 33.0 µM 67% | [13]; at 1.2 µM 28% | [13]; at 3.7 µM 29% | [13]; at 11.0 µM 43% | [14]; [16] 21% | [15]; at 1.2 µM 55% | [15]; at 3.7 µM 54%

Cc1ccc(Nc2n[nH]c(=S)s2)c(C)c1
active: [1]; at 100.0 µM 89% | [2]; at 100.0 µM 90% | [4]; at 100.0 µM 85% | [5]; at 100.0 µM 90% | [6]; at 100.0 µM 83% | [7]; at 100.0 µM 91% | [8]; at 50.0 µM 70.5% | [9]; at 100.0 µM 76% | [11]; [17] 71% | [11]; at 100.0 µM 84% | [12]; at 100.0 µM 91% | [13]; at 100.0 µM 93% | [15]; at 100.0 µM 93%
inactive: [1]; at 1.2 µM -42% | [1]; at 3.7 µM -28% | [1]; at 11.0 µM -33% | [1]; at 33.0 µM 2% | [2]; at 1.2 µM -16% | [2]; at 3.7 µM -3% | [2]; at 11.0 µM -10% | [2]; at 33.0 µM 18% | [3]; at 1.2 µM -45% | [3]; at 3.7 µM -33% | [3]; at 11.0 µM 23% | [3]; at 33.0 µM 56% | [3]; at 100.0 µM 51% | [4]; at 1.2 µM -52% | [4]; at 3.7 µM -56% | [4]; at 11.0 µM -21% | [4]; at 33.0 µM 58% | [5]; at 1.2 µM -11% | [5]; at 3.7 µM -15% | [5]; [16] 21% | [5]; at 11.0 µM 0% | [5]; at 33.0 µM 15% | [5]; [17] 18% | [5]; at 50.0 µM 56.3% | [6]; at 1.2 µM -44% | [6]; at 3.7 µM -45% | [6]; [16] -11% | [6]; at 11.0 µM -18% | [6]; at 33.0 µM -3% | [6]; [17] 8% | [6]; at 50.0 µM 14.8% | [7]; at 1.2 µM -45% | [7]; at 3.7 µM -33% | [7]; at 11.0 µM -41% | [7]; at 33.0 µM 37% | [8]; [16] -6% | [8]; [17] 44% | [9]; at 1.2 µM 4% | [9]; at 3.7 µM 0% | [9]; at 11.0 µM -10% | [9]; at 33.0 µM 13% | [10]; [16] 24% | [10]; [17] 49% | [10]; at 50.0 µM 48.1% | [11]; at 1.2 µM 3% | [11]; at 3.7 µM 10% | [11]; [16] 3% | [11]; at 11.0 µM 30% | [11]; at 33.0 µM 17% | [11]; at 50.0 µM 52.5% | [12]; at 1.2 µM -38% | [12]; at 3.7 µM -34% | [12]; at 11.0 µM -10% | [12]; at 33.0 µM 62% | [13]; at 1.2 µM -29% | [13]; at 3.7 µM -28% | [13]; at 11.0 µM 9% | [13]; at 33.0 µM 51% | [14]; [16] 1% | [14]; [17] 19% | [14]; at 50.0 µM 24.4% | [15]; at 1.2 µM -27% | [15]; at 3.7 µM -25% | [15]; at 11.0 µM -13% | [15]; at 33.0 µM 39%
